The supplement of paper PMC8371130
Where a name gives a salt, the structure may show the parent alone.

System: HL-1
Experiment: relative cell viability (CellTiter-Glo) vs DMSO control (% of DMSO control); higher = more viable cells
In short: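 In 384-well plates, 1000 HL-1 mouse atrial cardiomyocytes per well were plated with compounds at 40, 200, 1000 or 5000 nM in 0.01% DMSO. Hypoxia at 1% O2 for 48 h began one day later and was followed by 24 h of reoxygenation, with parallel plates held in normoxia. CellTiter-Glo luminescence gave cell viability relative to vehicle-treated control cells.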

[1] = oxygen condition: hypoxia 48 h (1% O2) + reoxygenation 24 h, 40 nM
[2] = oxygen condition: hypoxia 48 h (1% O2) + reoxygenation 24 h, 200 nM
[3] = oxygen condition: hypoxia 48 h (1% O2) + reoxygenation 24 h, 1000 nM
[4] = oxygen condition: hypoxia 48 h (1% O2) + reoxygenation 24 h, 5000 nM
[5] = oxygen condition: normoxia 72 h, 40 nM
[6] = oxygen condition: normoxia 72 h, 200 nM
[7] = oxygen condition: normoxia 72 h, 1000 nM
[8] = oxygen condition: normoxia 72 h, 5000 nM

| Compound | relative cell viability [1] | relative cell viability [2] | relative cell viability [3] | relative cell viability [4] | relative cell viability [5] | relative cell viability [6] | relative cell viability [7] | relative cell viability [8] |
| --- | --- | --- | --- | --- | --- | --- | --- | --- |
| CN1CCC(=C2c3ccccc3CC(=O)c3sccc32)CC1 [Ketotifen fumarate] | 108 | 103 | 101 | 113 | 99.8 | 100 | 105 | 106 |
| CC(C)[C@H](N)C(=O)OCC(CO)OCn1cnc2c(=O)nc(N)[nH]c21 (stereo partly specified) [valganciclovir hydrochloride] | 107 | 107 | 107 | 121 | 108 | 110 | 114 | 115 |
| CCN(CC)CC#CCOC(=O)C(O)(c1ccccc1)C1CCCCC1 (stereo unspecified) [Oxybutynin chloride] | 94.2 | 99.1 | 98.7 | 98.8 | 104 | 96.3 | 91.2 | 107 |
| CCC1=C(C)CN(C(=O)NCCc2ccc(S(=O)(=O)NC(=O)N[C@H]3CC[C@H](C)CC3)cc2)C1=O [Glimepiride] | 93.1 | 96.3 | 95.2 | 106 | 88.9 | 77.4 | 94.7 | 105 |
| NC(=O)N1c2ccccc2C=Cc2ccccc21 [Carbamazepine] | 97.1 | 103 | 105 | 106 | 103 | 103 | 95.1 | 109 |
| Oc1ccc(OC2CCCCO2)cc1 (stereo unspecified) [Deoxyarbutin] | 103 | 104 | 107 | 113 | 103 | 102 | 113 | 109 |
| Oc1cc(O)c(Cl)cn1 [Gimeracil] | 99.3 | 101 | 100 | 104 | 97.8 | 101 | 101 | 105 |
| CC(C)(C(=O)O)c1ccc(C(O)CCCN2CCC(C(O)(c3ccccc3)c3ccccc3)CC2)cc1 (stereo unspecified) [Fexofenadine HCl] | 106 | 96.5 | 99.8 | 99.8 | 107 | 96.2 | 104 | 110 |
| CC(C)c1nc(CN(C)C(=O)N[C@@H](CCN2CCOCC2)C(=O)N[C@H](CC[C@H](Cc2ccccc2)NC(=O)OCc2cncs2)Cc2ccccc2)cs1 [Cobicistat] | 109 | 109 | 108 | 120 | 111 | 107 | 108 | 113 |
| NC[C@H]1CC[C@H](C(=O)O)CC1 [Tranexamic acid] | 99.9 | 102 | 100 | 104 | 101 | 104 | 102 | 112 |
| CC(C)C[C@H](NC(=O)[C@@H](O)[C@H](N)Cc1ccccc1)C(=O)O [Ubenimex] | 99.1 | 95.6 | 98.2 | 103 | 101 | 98.8 | 99.7 | 108 |
| CCOC(=O)C1=C(C)NC(C)=C(C(=O)OC)C1c1cccc(Cl)c1Cl (stereo unspecified) [Felodipine] | 101 | 105 | 88.9 | 98.7 | 99.1 | 101 | 98 | 101 |
| CN1CC2c3ccccc3Oc3ccc(Cl)cc3C2C1 (stereo unspecified) [Asenapine] | 105 | 104 | 108 | 106 | 111 | 101 | 103 | 111 |
| Nc1[nH]cnc2ncnc1-2 [Adenine] | 101 | 97.9 | 98.1 | 109 | 102 | 95.5 | 98.6 | 106 |
| CC(C)n1c(/C=C/C(O)CC(O)CC(=O)O)c(-c2ccc(F)cc2)c2ccccc21 (stereo unspecified) [Fluvastatin sodium] | 88.9 | 57.3 | 17.3 | 3.7 | 101 | 83.5 | 28.6 | 4.76 |
| CCC(C)n1ncn(-c2ccc(N3CCN(c4ccc(OCC5COC(Cn6cncn6)(c6ccc(Cl)cc6Cl)O5)cc4)CC3)cc2)c1=O (stereo unspecified) [Itraconazole] | 99.1 | 101 | 100 | 108 | 103 | 106 | 101 | 107 |
| CO[C@@H]1[C@@H](OC(N)=O)[C@@H](O)[C@H](Oc2ccc3c(O)c(NC(=O)c4ccc(O)c(CC=C(C)C)c4)c(=O)oc3c2C)OC1(C)C [Novobiocin sodium] | 100 | 102 | 102 | 110 | 97.1 | 99.2 | 101 | 113 |
| Clc1ccc(C(Cn2ccnc2)OCc2ccc(Sc3ccccc3)cc2)c(Cl)c1 (stereo unspecified) [Fenticonazole nitrate] | 102 | 102 | 105 | 107 | 102 | 98 | 101 | 104 |
| CCOC(=O)c1ncn2c1CN(C)C(=O)c1cc(F)ccc1-2 [Flumazenil] | 104 | 107 | 100 | 115 | 107 | 98.5 | 104 | 106 |
| CN1CCN2c3ccccc3Cc3ccccc3C2C1 (stereo unspecified) [Mianserin hydrochloride] | 74.7 | 97.7 | 84 | 107 | 63.6 | 92.5 | 98.1 | 111 |
| CCCN(CCC)S(=O)(=O)c1ccc(C(=O)O)cc1 [Probenecid] | 103 | 109 | 108 | 110 | 101 | 104 | 109 | 115 |
| CC(C)(C#N)c1cc(Cn2cncn2)cc(C(C)(C)C#N)c1 [Anastrozole] | 94.2 | 99.5 | 57.7 | 34.5 | 100 | 93.2 | 87.9 | 22.4 |
